ANO1 block = blocks the mouse calcium-activated chloride channel TMEM16A; Q8BHY3; normalized B-score (activity score, 25-100; higher = stronger inhibition) at 10 µM; 1.2% of 310,000 active; AID 588511; HEK293 TMEM16A/YFP iodide influx fluorescence, ionomycin;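 active means ratio plate-corrected score three or more library SD toward inhibition, starting fluorescence score within five deviations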;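 further: score derived from kinetic fluorescence span divided by baseline fluorescence per well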
CHT block = inhibits the human high affinity choline transporter | B-score at 10 µM | CHT-expressing cells, membrane potential dye, choline response; active compounds read low | AID 488975 | 0.86% of 310,000 active;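 active means B-score over 3 SD under the library average, and starting fluorescence ratio not unusually high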;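 further: choline stimulus applied at its EC90 after an EC20 pre-addition; B-score computed on integrated fluorescence ratio after choline addition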
CHT allo act = human CHT allosteric activation. B-score at 10 µM. CHT-expressing cells, membrane potential dye, choline EC20; active compounds read high; LV-AA mutant CHT in HEK293 cells. AID 488977. 0.49% of 310,000 active;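 active means initial fluorescence not abnormally high and integrated response B-score, plate-corrected, over 3 SD above library mean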
ANO1 activ = mouse TMEM16A channel activation, primary screen; HEK293 TMEM16A/YFP-H148Q/I152L, iodide quench fluorescence; active compounds read low; AID 623877; 0.3% of 340,000 active; Q8BHY3; B-score at 10 µM;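 active means fluorescence-ratio B-score plate-corrected deviation score at least 3 library SD below zero, with starting fluorescence score within 5 deviations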;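 further: channel opened by trigger with iodide after compound preincubation; score built on the fluorescence ratio of max minus min over baseline; more negative score means more quench and so TMEM16A activation or potentiation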
TMEM16A reconf = re-confirmation of mouse TMEM16A chloride channel inhibitors; inhibition, % at 10 µM; HEK293 TMEM16A/YFP-H148Q, iodide quench fluorescence; ionomycin added to raise cell calcium; 39% of 2,300 active; shares compounds with ANO1 block;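 active means mean duplicate percent inhibition, scaled so buffer wells are 0 and the reference blocker 100, over three buffer SD above buffer mean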
TMEM16A Ca cntr = alters calcium mobilization in TMEM16A HEK293 cells, counter-screen. shares compounds with ANO1 block. TMEM16A/YFP HEK293, Fluo4 calcium mobilization. calcium response (% of ionomycin), % at 10 µM. 2% of 2,300 active. AID 652231;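 active means duplicate-averaged calcium signal over 20% of the ionomycin maximum, relative to buffer baseline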;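 further: each well's signal is peak minus trough fluorescence divided by its pre-addition baseline; 0% = buffer wells and 100% = ionomycin wells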
YFP-HEK293 quench = acts in parental YFP-HEK293 cells lacking TMEM16A, counter-screen; shares compounds with ANO1 block; iodide YFP quench, ionomycin; YFP ratio F(max-min)/F0 at 10 µM; 2,300 tested, under 10 active;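 active means yellow fluorescent protein signal ratio exceeding the buffer control mean by over 5 SD of those controls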;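 further: ratio is mean of duplicate wells from kinetic YFP trace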
ClC-1 inh = selectivity of TMEM16A inhibitors: inhibition of rat ClC-1 chloride channel. AID 652236. ratio percent, % at 10 µM. CHO ClC-1-YFP, iodide influx fluorescence quench; iodide control reads 0, buffer control 100. shares compounds with ANO1 block. 2,300 tested, under 10 active;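 active means duplicate-mean ratio percent above the mean of iodide-only control wells, which defines zero, plus 5 of their SD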;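 further: higher percent means stronger block of ClC-1 iodide influx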
* = called active by the depositor; i = inactive; · = not tested or not shown. This is a sample that favours compounds with a hit; in the whole collection about 2.4% have one here.

SMILES	ANO1 block	CHT block	CHT allo act	ANO1 activ	TMEM16A reconf	TMEM16A Ca cntr	YFP-HEK293 quench	ClC-1 inh
Cc1cccc(COCC(Cc2ccccc2)N2CCN(C(=O)c3cccc(Cl)c3)CCC2=O)c1 (configuration not stated)	i	i	i	i	·	·	·	·
Cc1cccc(NC(=O)/C(C#N)=C\c2cccnc2)c1	25*	i	i	i	27.5%*	i	-0.978	-12.0
CCOC(=O)C1CCCN(S(=O)(=O)c2ccc(S(=O)(=O)N(CC)CC)cc2)C1 (configuration not stated)	25*	i	i	i	i	i	-0.972	-20.0
Cc1ccc(NCC(=O)Nc2cccc(F)c2)cc1S(=O)(=O)N1CCCCCC1	100*	i	i	i	34.0%*	i	-0.944	-11.5
CC(C)(C)c1csc(SCC(=O)Nc2ccc(Cl)cn2)n1	100*	i	i	i	i	i	-1.22	-5.0
Cc1cccc(CN2C(=O)N/C(=C/c3ccc(C)s3)C2=O)c1	i	i	i	i	i	i	-0.839	7.5
CCCn1c2ccccc2c2nnc(SCC(=O)Nc3ncccn3)nc21	100*	i	i	i	i	i	-1.24	-6.0
COc1ccccc1CNC(=O)c1ccc(Cl)c(NC2=NC3CS(=O)(=O)CC3S2)c1 (configuration not stated)	i	i	i	i	·	·	·	·
Fc1ccc(NC(=S)NCCc2ccc(Cl)cc2)cc1	i	i	i	i	·	·	·	·
O=S(=O)(Nc1ccc(Cl)cc1)c1ccc2c(c1)CCO2	25*	i	i	i	i	i	-0.933	-8.5
COc1ccc(C(=O)NC2CCCc3ccccc32)cc1Br (configuration not stated)	i	i	i	i	·	·	·	·
CC(=O)c1ccc(N2CCN(C(=S)Nc3ccccc3)CC2)cc1	100*	i	i	i	i	i	-0.99	-6.5
NC(=O)C1CCN(C2=C(Cl)C(=O)c3ccccc3C2=O)CC1	100*	i	i	i	28.5%*	i	-0.968	-30.5
Cc1ccc(C)c(N2CCN(S(=O)(=O)c3csc(C(N)=O)c3)CC2)c1	25*	i	i	i	i	i	-0.884	0.5
CC(C)[Si]1(C(C)C)OCC2OC(n3cnc4c(N)ncnc43)C(N)C2O[Si](C(C)C)(C(C)C)O1 (configuration not stated)	·	·	·	i	·	·	·	·
C=CCn1c(SCc2ccc(C#N)cc2)nnc1-c1cccc(Cl)c1	i	i	i	i	·	·	·	·
CN(C)c1nc(Nc2ccccc2)nc(N(C)C)n1	i	i	i	i	·	·	·	·
COc1ccc(CC(=O)N2CCN(c3ccccc3OC)CC2)cc1	i	i	i	i	·	·	·	·
O=C(N/N=C/C=C/c1ccccc1)c1cc(C2CC2)[nH]n1	i	i	i	i	·	·	·	·
Cc1cccc(NC(=O)c2ccc(C(=O)c3ccccc3)cc2)n1	100*	i	i	i	47.0%*	i	-0.951	-18.5
CN(Cc1ccccc1)c1cc(Cl)nc(N)n1	i	i	i	i	·	·	·	·
COc1cc(C2c3c(oc4c(C)cc(C)cc4c3=O)C(=O)N2Cc2cccnc2)ccc1O (configuration not stated)	i	i	i	i	·	·	·	·
COc1cccc(CN(C)C(=O)COc2ccc(C(=O)c3ccc(Cl)cc3)cc2)c1OC	100*	i	i	i	26.0%*	i	-0.995	-17.0
CCOC(=O)N1CCN(C(=O)CSc2ccc3nnc(-c4ccccn4)n3n2)CC1	i	i	i	i	·	·	·	·
COc1cc(Br)cc(-c2nc3c(c(=O)[nH]c(=O)n3Cc3ccccc3)n2C)c1O	i	i	i	i	·	·	·	·
CCCC1=C(C(=O)OCC)C(c2ccncc2)n2ncnc2N1 (configuration not stated)	i	i	i	i	·	·	·	·

Assay outcomes deposited in PubChem by Johns Hopkins Ion Channel Center.
